# Measured values reported in the supplement of paper PMC6089552.
# Screen size: about 3,200 compounds; about 300 (9.4%) showed activity. The sample as a whole holds a higher share of actives than the screen did. A number with no mark means an inactive call.
# System: A673/TR/shEF
# Test: cell viability (LOESS-normalised, relative to median of negative controls) (log2 ratio); higher = more viable cells (less compound effect), active = hit call of the paper (over 3 MAD below the median)
# Conditions: treatment time: 72 h
# Summary of the method: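 Doxycycline, present or absent from 24 h before compounds, was used to induce EWS-FLI1 shRNA knockdown in A673/TR/shEF Ewing sarcoma cells at 1,500 per well in 384-well plates. Cells then received library compounds at two or more concentrations, or DMSO controls, for three days. Viability was measured by CellTiter-Glo luminescence on an Envision reader, and per-plate LOESS correction, division by the negative-control median and log2 transformation followed.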
# [1] = 0.25 µM, library screen: screen2, EWS-FLI1 expression: high (no doxycycline)
# [2] = 0.25 µM, library screen: screen2, EWS-FLI1 expression: low (doxycycline-induced shRNA knockdown)
# [3] = 2.5 µM, library screen: screen2, EWS-FLI1 expression: high (no doxycycline)
# [4] = 2.5 µM, library screen: screen2, EWS-FLI1 expression: low (doxycycline-induced shRNA knockdown)
# [5] = 0.25 µM, library screen: screen1, EWS-FLI1 expression: high (no doxycycline)
# [6] = 0.25 µM, library screen: screen1, EWS-FLI1 expression: low (doxycycline-induced shRNA knockdown)
# [7] = 2.5 µM, library screen: screen1, EWS-FLI1 expression: high (no doxycycline)
# [8] = 2.5 µM, library screen: screen1, EWS-FLI1 expression: low (doxycycline-induced shRNA knockdown)
# [9] = 0.103 µM, library screen: screen3, EWS-FLI1 expression: high (no doxycycline)
# [10] = 0.103 µM, library screen: screen3, EWS-FLI1 expression: low (doxycycline-induced shRNA knockdown)
# [11] = 0.308 µM, library screen: screen3, EWS-FLI1 expression: high (no doxycycline)
# [12] = 0.308 µM, library screen: screen3, EWS-FLI1 expression: low (doxycycline-induced shRNA knockdown)
# [13] = 0.926 µM, library screen: screen3, EWS-FLI1 expression: high (no doxycycline)
# [14] = 0.926 µM, library screen: screen3, EWS-FLI1 expression: low (doxycycline-induced shRNA knockdown)
# [15] = 2.8 µM, library screen: screen3, EWS-FLI1 expression: high (no doxycycline)
# [16] = 2.8 µM, library screen: screen3, EWS-FLI1 expression: low (doxycycline-induced shRNA knockdown)
# [17] = 8.3 µM, library screen: screen3, EWS-FLI1 expression: high (no doxycycline)
# [18] = 8.3 µM, library screen: screen3, EWS-FLI1 expression: low (doxycycline-induced shRNA knockdown)
# [19] = 25 µM, library screen: screen3, EWS-FLI1 expression: high (no doxycycline)
# [20] = 25 µM, library screen: screen3, EWS-FLI1 expression: low (doxycycline-induced shRNA knockdown)
smiles,measurement,setting,value
COc1cc(OC)cc(C(CNc2ncnc3c2ncn3C2O[C@H](CO)[C@@H](O)[C@H]2O)c2ccccc2C)c1 (some centres undefined),cell viability (log2),[1],0.151
same,cell viability (log2),[2],0.0311
same,cell viability (log2),[3],0.147
same,cell viability (log2),[4],0.121
C#CCCCCCCCCCCC[C@@H](O)C[C@@H](O)COC(C)=O,cell viability (log2),[5],0.145
same,cell viability (log2),[6],0.0417
same,cell viability (log2),[7],0.08
same,cell viability (log2),[8],0.0325
COc1ccc(CN2CCN(Cc3ccccc3C(F)(F)F)CC2)c(OC)c1OC,cell viability (log2),[5],-0.00682
same,cell viability (log2),[6],0.0327
same,cell viability (log2),[7],0.087
same,cell viability (log2),[8],0.144
CC=C(C)C(=O)OC1Cc2c(ccc3ccc(=O)oc23)OC1(C)C (centres undefined),cell viability (log2),[5],0.052
same,cell viability (log2),[6],0.0529
same,cell viability (log2),[7],0.186
same,cell viability (log2),[8],0.0456
CCCCCCCCCCCCCCCCCCOCC(O)CO (centres undefined),cell viability (log2),[5],0.0496
same,cell viability (log2),[6],0.117
same,cell viability (log2),[7],0.142
same,cell viability (log2),[8],0.0249
COc1ccc2c(c1)OC[C@@H](Cc1ccc(OC)c(OC)c1)C2=O,cell viability (log2),[5],-0.018
same,cell viability (log2),[6],0.0264
same,cell viability (log2),[7],0.11
same,cell viability (log2),[8],0.0741
COc1ccc2c(c1)OCC(Cc1ccc(OC)c(OC(C)=O)c1)C2=O (centres undefined),cell viability (log2),[5],0.0793
same,cell viability (log2),[6],-0.0163
same,cell viability (log2),[7],-0.246 (active)
same,cell viability (log2),[8],-0.0188
COc1ccc2c(c1)OC[C@@H](Cc1ccc(OC)c(OC)c1)[C@@H]2O,cell viability (log2),[5],0.137
same,cell viability (log2),[6],-0.0181
same,cell viability (log2),[7],0.209
same,cell viability (log2),[8],0.0843
Oc1cc(O)c2c(c1)O[C@H](c1cc(O)c(O)c(O)c1)[C@H](O)[C@H]2c1c(O)cc(O)c2c1O[C@H](c1cc(O)c(O)c(O)c1)[C@H](O)[C@H]2c1c(O)cc(O)c2c1O[C@H](c1cc(O)c(O)c(O)c1)[C@H](O)C2,cell viability (log2),[5],-0.0224
same,cell viability (log2),[6],0.066
same,cell viability (log2),[7],0.107
same,cell viability (log2),[8],0.0716
OC[C@H]1O[C@@H](O[C@H]2[C@H](O)[C@@H](O)C(O)O[C@@H]2CO)[C@H](O)[C@@H](O)[C@@H]1O (some centres undefined),cell viability (log2),[5],-0.0294
same,cell viability (log2),[6],0.0659
same,cell viability (log2),[7],0.116
same,cell viability (log2),[8],0.0995
CC(C)(C)C(=O)OCOP(=O)(COCCn1cnc2c(N)ncnc21)OCOC(=O)C(C)(C)C,cell viability (log2),[9],-0.0455
same,cell viability (log2),[10],0.0657
same,cell viability (log2),[11],-0.0326
same,cell viability (log2),[12],0.0345
same,cell viability (log2),[13],-0.105
same,cell viability (log2),[14],-0.0287
same,cell viability (log2),[15],-0.371 (active)
same,cell viability (log2),[16],-0.0209
same,cell viability (log2),[17],-0.686 (active)
same,cell viability (log2),[18],-0.0516
same,cell viability (log2),[19],-1.44 (active)
same,cell viability (log2),[20],-0.304 (active)
C[C@H](Cn1cnc2c(N)ncnc21)OCP(=O)(O)O,cell viability (log2),[9],0.0857
same,cell viability (log2),[10],0.09
same,cell viability (log2),[1],0.128
same,cell viability (log2),[2],0.113
same,cell viability (log2),[11],0.00908
same,cell viability (log2),[12],0.0155
same,cell viability (log2),[13],0.0338
same,cell viability (log2),[14],0.0939
same,cell viability (log2),[3],0.189
same,cell viability (log2),[4],0.0365
same,cell viability (log2),[15],0.0533
same,cell viability (log2),[16],0.0269
same,cell viability (log2),[17],-0.0007
same,cell viability (log2),[18],0.0852
same,cell viability (log2),[19],0.0436
same,cell viability (log2),[20],0.126
Nc1ncnc2c1ncn2[C@@H]1O[C@H](COP(=O)(O)O)[C@@H](O)[C@H]1O,cell viability (log2),[5],0.101
same,cell viability (log2),[6],-0.0633
same,cell viability (log2),[7],0.171
same,cell viability (log2),[8],0.117
CC1CCC(O)C/C1=C/C=C1\CCCC2(C)C1CCC2C(C)/C=C/C(C)C(C)C (centres undefined),cell viability (log2),[5],0.0469
same,cell viability (log2),[6],0.0169
same,cell viability (log2),[7],0.0774
same,cell viability (log2),[8],0.0401
COc1cc(C2NC(=O)NC(C)=C2C(=O)Nc2cccc(Cl)c2)cc(OC)c1OC (centres undefined),cell viability (log2),[5],0.0796
same,cell viability (log2),[6],0.0843
same,cell viability (log2),[7],0.0754
same,cell viability (log2),[8],-0.0585
O[Si](CCCN1CCCCC1)(c1ccc(F)cc1)C1CCCCC1 (centres undefined),cell viability (log2),[1],0.132
same,cell viability (log2),[2],0.0854
same,cell viability (log2),[3],0.109
same,cell viability (log2),[4],0.178
Cc1c(NC(=O)Nc2ccc3ccccc3c2)c(=O)n(-c2ccccc2)n1C,cell viability (log2),[5],0.0897
same,cell viability (log2),[6],0.113
same,cell viability (log2),[7],0.056
same,cell viability (log2),[8],0.16
CC1(C)C(=O)N(CCN2CCC(C(=O)c3ccc(F)cc3)CC2)c2ccccc21,cell viability (log2),[9],-0.034
same,cell viability (log2),[10],0.0315
same,cell viability (log2),[1],0.081
same,cell viability (log2),[2],0.0775
same,cell viability (log2),[11],0.05
same,cell viability (log2),[12],0.0455
same,cell viability (log2),[13],0.00913
same,cell viability (log2),[14],0.0245
same,cell viability (log2),[3],0.0771
same,cell viability (log2),[4],0.0581
same,cell viability (log2),[15],-0.0171
same,cell viability (log2),[16],0.0924
same,cell viability (log2),[17],-0.00458
same,cell viability (log2),[18],0.0164
same,cell viability (log2),[19],0.0894
same,cell viability (log2),[20],0.0236
